This passage reports sensor-assay potency score (higher = more potent) results from the OligoGym collection.
Note: reference of the scale not given here.

The first assay addresses NODAL. The assay can be described thus: pooled miR-30 sensor sort-seq; sequence = guide strand. Conditions: shRNA.
Sequence TTTCAGCAGACTCTGGATGTAT had a sensor-assay potency score (higher = more potent) of -0.374.

TGATCTAGGAGCACTCTGCCAT yielded a sensor-assay potency score (higher = more potent) of -0.476.

For TTGGAGAATACATGAAAGCTAT, the sensor-assay potency score (higher = more potent) is -0.351.

Take TTCAGTAAAGAGAACATCCAGC: the sensor-assay potency score (higher = more potent) was 0.203.

As for TGTCTTTATGGTGATCTAGGAG, the sensor-assay potency score (higher = more potent) is -0.744.

As to TAAAGAACTCATGCACTTGTGC, the sensor-assay potency score (higher = more potent) was 0.25.

Turning to TGGTGATCTAGGAGCACTCTGC, the sensor-assay potency score (higher = more potent) is -1.24.

TAACGTTTCAGCAGACTCTGGA showed a sensor-assay potency score (higher = more potent) of 1.03.

Sequence TCTGCCATTATCCACATACAGC had a sensor-assay potency score (higher = more potent) of -1.71.

In turn, TTTATGGTGATCTAGGAGCACT showed a sensor-assay potency score (higher = more potent) of -0.921.

In turn, ATGTATGCATGGTTGGTCGGAT had a sensor-assay potency score (higher = more potent) of -0.818.

The sequence TTATCCACATACAGCATGCTCA returned a sensor-assay potency score (higher = more potent) of -0.807.

For the next assay, the target named is NOL7. The assay is described as above. The following applies: shRNA.
In turn, TTTCTGACCATCCACCGTCTTT had a sensor-assay potency score (higher = more potent) of -1.02.

With TGTACTTTAACTTTCTTGGAGT, the sensor-assay potency score (higher = more potent) is -0.613.

TTTTGTACTTTAACTTTCTTGG showed a sensor-assay potency score (higher = more potent) of -0.17.

In turn, TTAACTTCTTTCACCTTTCCTG came in with a sensor-assay potency score (higher = more potent) of -0.368.

In the case of TTCGATGAACAGCTCCTCGCGT, the sensor-assay potency score (higher = more potent) was -0.6.

Sequence TAACTTCTTTCACCTTTCCTGG yielded a sensor-assay potency score (higher = more potent) of -0.398.
